# Measurements reported in the supplement of paper PMC8728848.
# Only a selection was taken, and the strongest signals are over-represented in it overall.
# B1: Siglec-9 (Homo sapiens), Q9Y336 (protein)
# chain: MLLLLLPLLWGRERAEGQTSKLLTMQSSVTVQEGLCVHVPCSFSYPSHGWIYPGPVVHGYWFREGANTDQDAPVATNNPARAVWEETRDRFHLLGDPHTKNCTLSIRDARRSDAGRYFFKMEKGSIKWNYKHHRLSVNVTALTHRPNILIPGTLESGCPQNLTCSVPWACEQGTPPMISWIGTSVSPLDPSTTRSSVLTLIPQPQDHGTSLTCQVTFPGASVTTNKTVHLNVSYPPQNLTMTVFQGDGTVSTVLGNGSSLSLPEGQSLRLVCAVDAVDSNPPARLSLSWRGLTLCPSQPSNPGVLELPWVHLRDAAEFTCRAQNPLGSQQVYLNVSLQSKATSGVTQGVVGGAGATALVFLSFCVIFVVVRSCRKKSARPAAGVGDTGIEDANAVRGSASQGPLTEPWAEDSPPDQPPPASARSSVGEGELQYASLSFQMVKPWDSRGQEATDTEYSEIKIHR
# Key:
# Test in all cases: glycan array binding signal (z-score within array); higher = stronger binding
# Settings in all cases: glycan notation: IUPAC condensed, linker removed; mutation: R120K
# [1] = target: Fuc(a1-2)Gal(b1-3)GlcNAc(b1-3)GalNAc
# In short: (§1)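 The binding signal is a Z-score computed within each array. Data were drawn from 3228 arrays in the Consortium for Functional Glycomics database, restricted to those with a known protein sequence. Scores were averaged over arrays of the same protein sequence at different concentrations or buffers, and over linkers, and negative values can be taken as non-binding.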
# [2] = target: Fuc(a1-2)Gal(b1-3)[Fuc(a1-4)]GlcNAc(b1-2)Man(a1-3)[Fuc(a1-2)Gal(b1-3)[Fuc(a1-4)]GlcNAc(b1-2)Man(a1-3)]Man(b1-4)GlcNAc(b1-4)GlcNAc
# In short: as §1
# [3] = target: Fuc(a1-2)Gal(b1-4)Fuc(a1-3)]GlcNAc(b1-2)Man(a1-3)[Fuc(a1-2)Gal(b1-4)[Fuc(a1-3)]GlcNAc(b1-2)Man(a1-6)]Man(b1-4)GlcNAc(b1-4)GlcNAc
# In short: as §1
# [4] = target: Fuc(a1-2)Gal(b1-4)GlcNAc(b1-3)Gal(b1-4)GlcNAc(b1-2)Man(a1-3)[Fuc(a1-2)Gal(b1-4)GlcNAc(b1-3)Gal(b1-4)GlcNAc(b1-2)Man(a1-6)]Man(b1-4)GlcNAc(b1-4)GlcNAc
# In short: as §1
# [5] = target: Fuc(a1-2)Gal(b1-4)[Fuc(a1-3)]GlcNAc
# In short: as §1
# [6] = target: Fuc(a1-2)Gal6S(b1-3)GlcNAc6S
# In short: as §1
# [7] = target: Fuc(a1-2)[Gal(a1-3)]Gal(b1-3)GlcNAc(b1-2)Man(a1-3)[Fuc(a1-2)[Gal(a1-3)]Gal(b1-3)GlcNAc(b1-2)Man(a1-6)]Man(b1-4)GlcNAc(b1-4)[Fuc(a1-6)]GlcNAc
# In short: as §1
# [8] = target: Fuc(a1-2)[Gal(a1-3)]Gal(b1-4)GlcNAc(b1-3)[Fuc(a1-2)[Gal(a1-3)]Gal(b1-4)GlcNAc(b1-6)]GalNAc
# In short: as §1
# Fuc(a1-3)GlcNAc = target: Fuc(a1-3)GlcNAc
# In short: as §1
# [9] = target: Fuc(a1-3)[Gal(b1-4)]GlcNAc(b1-3)Gal(b1-3)[Fuc(a1-4)]GlcNAc
# In short: as §1
# Fuc(a1-4)GlcNAc = target: Fuc(a1-4)GlcNAc
# In short: as §1
# [10] = target: Gal(a1-3)Gal(b1-3)GlcNAc(b1-2)Man
# In short: as §1
# [11] = target: Gal(a1-3)Gal(b1-4)[Fuc(a1-3)]GlcNAc(b1-2)Man(a1-3)[Gal(a1-3)Gal(b1-4)[Fuc(a1-3)]GlcNAc(b1-2)Man(a1-6)]Man(b1-4)GlcNAc(b1-4)GlcNAc
# In short: as §1
# [12] = target: Gal(b1-3)GlcNAc(b1-2)Man(a1-3)[Gal(b1-3)GlcNAc(b1-2)Man(a1-6)]Man(b1-4)GlcNAc(b1-4)[Fuc(a1-6)]GlcNAc
# In short: as §1
# Gal(b1-4)Gal = target: Gal(b1-4)Gal
# In short: as §1
# [13] = target: Gal(b1-4)GlcNAc(b1-3)Gal(b1-3)GalNAc
# In short: as §1
# [14] = target: Gal(b1-4)GlcNAc(b1-3)Gal(b1-4)GlcNAc(b1-2)Man(a1-3)[Gal(b1-4)GlcNAc(b1-3)Gal(b1-4)GlcNAc(b1-2)Man(a1-6)]Man(b1-4)GlcNAc(b1-4)[Fuc(a1-6)]GlcNAc
# In short: as §1
# [15] = target: Gal(b1-4)GlcNAc(b1-3)Gal(b1-4)GlcNAc(b1-3)Gal(b1-4)GlcNAc(b1-3)Gal(b1-4)GlcNAc(b1-2)[Gal(b1-4)GlcNAc(b1-3)Gal(b1-4)GlcNAc(b1-3)Gal(b1-4)GlcNAc(b1-3)Gal(b1-4)GlcNAc(b1-6)]Man(a1-6)[Gal(b1-4)GlcNAc(b1-3)Gal(b1-4)GlcNAc(b1-3)Gal(b1-4)GlcNAc(b1-3)Gal(b1-4)GlcNAc(b1-2)Man(a1-3)]Man(b1-4)GlcNAc(b1-4)[Fuc(a1-6)]GlcNAc
# In short: as §1
# [16] = target: Gal(b1-4)GlcNAc(b1-3)GalNAc
# In short: as §1
# [17] = target: Gal(b1-4)GlcNAc(b1-6)GalNAc
# In short: as §1
# Gal(b1-4)GlcNAc6P = target: Gal(b1-4)GlcNAc6P
# In short: as §1
# Gal3S(b1-3)GlcNAc = target: Gal3S(b1-3)GlcNAc
# In short: as §1
# GalNAc3S(b1-4)GlcNAc = target: GalNAc3S(b1-4)GlcNAc
# In short: as §1
# GalNAc3S(b1-4)GlcNAc3S = target: GalNAc3S(b1-4)GlcNAc3S
# In short: as §1
# [18] = target: GalNAc3S(b1-4)[Fuc(a1-3)]GlcNAc
# In short: as §1
# [19] = target: GlcNAc(b1-2)Man(a1-3)[GlcNAc(b1-2)Man(a1-6)]Man(b1-4)GlcNAc(b1-4)[Fuc(a1-6)]GlcNAc
# In short: as §1
# [20] = target: GlcNAc(b1-2)[GlcNAc(b1-4)]Man(a1-3)[GlcNAc(b1-4)][GlcNAc(b1-2)Man(a1-6)]Man(b1-4)GlcNAc(b1-4)GlcNAc
# In short: as §1
# [21] = target: GlcNAc(b1-2)[GlcNAc(b1-6)]Man(a1-6)[GlcNAc(b1-2)Man(a1-3)]Man(b1-4)GlcNAc(b1-4)GlcNAc
# In short: as §1
# [22] = target: GlcNAc(b1-3)Gal(b1-4)GlcNAc(b1-2)Man(a1-3)[GlcNAc(b1-3)Gal(b1-4)GlcNAc(b1-2)Man(a1-6)]Man(b1-4)GlcNAc(b1-4)[Fuc(a1-6)]GlcNAc
# In short: as §1
# [23] = target: GlcNAc(b1-3)Gal(b1-4)GlcNAc(b1-2)[GlcNAc(b1-3)Gal(b1-4)GlcNAc(b1-6)]Man(a1-6)[GlcNAc(b1-3)Gal(b1-4)GlcNAc(b1-2)Man(a1-3)]Man(b1-4)GlcNAc(b1-4)GlcNAc
# In short: as §1
# [24] = target: GlcNAc(b1-3)Gal(b1-4)GlcNAc(b1-3)GalNAc
# In short: as §1
# Kdn(a2-3)Gal(b1-4)Glc = target: Kdn(a2-3)Gal(b1-4)Glc
# In short: as §1
# [25] = target: Man(a1-2)Man(a1-2)Man(a1-6)[Man(a1-3)]Man
# In short: as §1
# [26] = target: Man(a1-2)Man(a1-6)[Man(a1-3)]Man(a1-6)[Man(a1-2)Man(a1-2)Man(a1-3)]Man
# In short: as §1
# Neu5Ac(a2-3)Gal = target: Neu5Ac(a2-3)Gal
# In short: as §1
# [27] = target: Neu5Ac(a2-3)Gal(b1-3)GalNAc
# In short: as §1
# [28] = target: Neu5Ac(a2-3)Gal(b1-3)GalNAc(b1-4)Gal(b1-4)Glc
# In short: as §1
# [29] = target: Neu5Ac(a2-3)Gal(b1-3)GalNAc(b1-4)[Neu5Ac(a2-8)Neu5Ac(a2-3)]Gal(b1-4)Glc
# In short: as §1
# [30] = target: Neu5Ac(a2-3)Gal(b1-3)GlcNAc(b1-2)Man(a1-3)[Neu5Ac(a2-3)Gal(b1-3)GlcNAc(b1-2)Man(a1-6)]Man(b1-4)GlcNAc(b1-4)GlcNAc
# In short: as §1
# [31] = target: Neu5Ac(a2-3)Gal(b1-3)]Neu5Ac(a2-3)Gal(b1-4)]GlcNAc
# In short: as §1
# Neu5Ac(a2-3)Gal(b1-4)Glc = target: Neu5Ac(a2-3)Gal(b1-4)Glc
# In short: as §1
# [32] = target: Neu5Ac(a2-3)Gal(b1-4)GlcNAc(b1-2)Man(a1-3)[GlcNAc(b1-4)][Neu5Ac(a2-3)Gal(b1-4)GlcNAc(b1-2)Man(a1-6)]Man(b1-4)GlcNAc(b1-4)GlcNAc
# In short: as §1
# [33] = target: Neu5Ac(a2-3)Gal(b1-4)[Fuc(a1-3)]GlcNAc(b1-6)[Gal(b1-3)]GalNAc
# In short: as §1
# [34] = target: Neu5Ac(a2-6)Gal(b1-4)GlcNAc(b1-2)[Neu5Ac(a2-6)Gal(b1-4)GlcNAc(b1-4)]Man(a1-3)[GlcNAc(b1-4)][Neu5Ac(a2-6)Gal(b1-4)GlcNAc(b1-2)[Neu5Ac(a2-6)Gal(b1-4)GlcNAc(b1-6)]Man(a1-6)]Man(b1-4)GlcNAc(b1-4)GlcNAc
# In short: as §1
# [35] = target: Neu5Ac(a2-6)Gal(b1-4)GlcNAc(b1-3)Gal(b1-3)GlcNAc
# In short: as §1
# [36] = target: Neu5Ac(a2-6)GlcNAc(b1-4)GlcNAc
# In short: as §1
# [37] = target: Neu5Ac(a2-8)Neu5Ac(a2-8)Neu5Ac(a2-3)[GalNAc(b1-4)]Gal(b1-4)Glc
# In short: as §1
# [38] = target: Neu5Ac(b2-6)Gal(b1-4)GlcNAc
# In short: as §1
# [39] = target: Neu5Gc(a2-8)Neu5Gc(a2-3)Gal(b1-4)GlcNAc(b1-3)Gal(b1-4)GlcNAc
# In short: as §1
# [40] = target: Neu5Gc(b2-6)Gal(b1-4)GlcNAc
# In short: as §1
binder,measurement,setting,value
B1,glycan array binding signal (z-score),[1],-0.33
same,glycan array binding signal (z-score),[2],2.09
same,glycan array binding signal (z-score),[3],6.8
same,glycan array binding signal (z-score),[4],-0.282
same,glycan array binding signal (z-score),[5],-0.297
same,glycan array binding signal (z-score),[6],2.46
same,glycan array binding signal (z-score),[7],1.14
same,glycan array binding signal (z-score),[8],5.67
same,glycan array binding signal (z-score),Fuc(a1-3)GlcNAc,-0.568
same,glycan array binding signal (z-score),[9],-0.304
same,glycan array binding signal (z-score),Fuc(a1-4)GlcNAc,2.96
same,glycan array binding signal (z-score),[10],0.513
same,glycan array binding signal (z-score),[11],3.77
same,glycan array binding signal (z-score),[12],-0.25
same,glycan array binding signal (z-score),Gal(b1-4)Gal,1.95
same,glycan array binding signal (z-score),[13],0.236
same,glycan array binding signal (z-score),[14],-0.136
same,glycan array binding signal (z-score),[15],-0.342
same,glycan array binding signal (z-score),[16],-0.357
same,glycan array binding signal (z-score),[17],0.335
same,glycan array binding signal (z-score),Gal(b1-4)GlcNAc6P,0.464
same,glycan array binding signal (z-score),Gal3S(b1-3)GlcNAc,-0.347
same,glycan array binding signal (z-score),GalNAc3S(b1-4)GlcNAc,-0.59
same,glycan array binding signal (z-score),GalNAc3S(b1-4)GlcNAc3S,-0.23
same,glycan array binding signal (z-score),[18],-0.228
same,glycan array binding signal (z-score),[19],-0.036
same,glycan array binding signal (z-score),[20],8.32
same,glycan array binding signal (z-score),[21],-0.232
same,glycan array binding signal (z-score),[22],0.432
same,glycan array binding signal (z-score),[23],-0.559
same,glycan array binding signal (z-score),[24],0.35
same,glycan array binding signal (z-score),Kdn(a2-3)Gal(b1-4)Glc,0.194
same,glycan array binding signal (z-score),[25],0.213
same,glycan array binding signal (z-score),[26],-0.231
same,glycan array binding signal (z-score),Neu5Ac(a2-3)Gal,-0.145
same,glycan array binding signal (z-score),[27],4.95
same,glycan array binding signal (z-score),[28],0.412
same,glycan array binding signal (z-score),[29],0.069
same,glycan array binding signal (z-score),[30],3.12
same,glycan array binding signal (z-score),[31],-0.118
same,glycan array binding signal (z-score),Neu5Ac(a2-3)Gal(b1-4)Glc,4.42
same,glycan array binding signal (z-score),[32],-0.284
same,glycan array binding signal (z-score),[33],-0.345
same,glycan array binding signal (z-score),[34],-0.023
same,glycan array binding signal (z-score),[35],-0.551
same,glycan array binding signal (z-score),[36],-0.275
same,glycan array binding signal (z-score),[37],-0.338
same,glycan array binding signal (z-score),[38],-0.52
same,glycan array binding signal (z-score),[39],-0.414
same,glycan array binding signal (z-score),[40],-0.2
